Rab9 prom act: activators of Rab9 promoter. Huh7 Rab9 promoter-luciferase reporter, luminescence, 24 h. Potency, µM (titrated, usually from 9.22 µM), for inactives: at the highest dose activation, negative = inhibition, hits mostly activators. hit rate 2.8% among 320,000; further: % of control where 0% means no effect; nearly all actives have a fitted effect of over 60% in size
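Huh7 cells stably carrying a Rab9 promoter-luciferase reporter, 1500 cells per well in OP-MEM I with 10% FBS, treated with compound 24 hours at 37C. Luciferase activity read by luminescence after 10 minutes with Amplite reagent.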
ELG1 DNA repair: blocks ELG1-dependent DNA repair in HEK293T cells. HEK293T ELG1-luciferase reporter, luminescence, 16 h; DNA damage induced by 5-fluorouridine. Potency, µM (series often up to 46.1 µM), inactives show at the highest dose activity change, negative = inhibition, actives largely listed as inhibitors. hit rate 2.3% among 330,000; further: on the % scale 0 is the no-effect control and ±100 the full control effect; nearly all actives have a fitted effect of over 55% in size
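HEK293T cells expressing luciferase-tagged ELG1 (2,000/well) received 5-Fluorouridine plus compound or DMSO for 16 hr at 37 °C. Luciferase was read by ONE-Glo luminescence after 30 min at room temperature.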
NPC1 promoter act: NPC1 promoter activation; Huh7 NPC1 promoter luciferase reporter, 24 h; hit rate 2.4% among 320,000; Potency, µM (top dose mostly 9.22 µM), without a hit: at the top dose activation, usual class: activators; further: % of control where 0% means no effect; nearly all actives have a fitted effect of over 60% in size
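Huh7 reporter cells (NPC1 promoter driving luciferase) are dosed with compound for 24 h at 37 °C, 5% CO2; luciferase detection reagent is then added and luminescence measured after 10 min at ambient temperature.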
FLuc modulator: inhibits or activates purified firefly luciferase, miR-21 counter-screen. P08659. purified FLuc, Km substrates, luminescence inhibition. Potency, µM (titrated, usually from 57.5 µM), for inactives: top-dose activity change, negative = inhibition, hits mostly inhibitors. hit rate 6.9% among 360,000;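 further: plate controls were vehicle for no effect and reference inhibitor for full effect; nearly all actives have a fitted effect of over 55% in size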
Target sequence (P08659 whole entry, looked up): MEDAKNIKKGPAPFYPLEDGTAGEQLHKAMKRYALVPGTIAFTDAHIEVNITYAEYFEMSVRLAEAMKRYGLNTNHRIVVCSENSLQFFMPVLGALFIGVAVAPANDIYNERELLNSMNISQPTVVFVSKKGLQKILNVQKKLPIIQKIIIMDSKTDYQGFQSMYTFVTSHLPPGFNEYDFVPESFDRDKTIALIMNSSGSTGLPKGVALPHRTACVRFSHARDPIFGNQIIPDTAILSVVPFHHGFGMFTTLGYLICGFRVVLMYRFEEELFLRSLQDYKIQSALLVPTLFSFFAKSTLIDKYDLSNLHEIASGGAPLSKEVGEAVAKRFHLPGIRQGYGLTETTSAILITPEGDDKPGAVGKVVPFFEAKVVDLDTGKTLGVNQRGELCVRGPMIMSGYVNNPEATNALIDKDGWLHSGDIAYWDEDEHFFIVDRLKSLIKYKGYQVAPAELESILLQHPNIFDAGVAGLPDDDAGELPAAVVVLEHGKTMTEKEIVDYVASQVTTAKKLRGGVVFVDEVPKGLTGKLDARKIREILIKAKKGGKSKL
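Purified P. pyralis luciferase (10nM final) with 10uM D-luciferin and 10uM ATP (Km levels) in 50mM Tris acetate pH 7.5, 10mM Mg acetate, 0.01% Tween-20, 0.05% BSA; qHTS 6-point titration, ~60 µM downward; luminescence read.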
ELG1 genotoxic: induces genotoxicity in HEK293T cells with luciferase-tagged ELG1 | HEK293T ELG1-luciferase reporter, luminescence, 16 h | hit rate 1.3% among 330,000 | Potency, µM (series often up to 46 µM), without a hit: at the top dose activity change, positive = activation, actives largely listed as activators | AID 504466; further: % of control where 0% means no effect; nearly all actives have a fitted effect of over 60% in size
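Genotoxic stress is detected as increased luminescence from luciferase-tagged ELG1 in HEK293T cells, measured with ONE-Glo after a 16 hr treatment at 37 °C.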
SMN2 splice up: enhancers of SMN2 splice variant expression | HEK293 SMN2-luciferase splicing reporter, luminescence, 30-36 h | Potency, µM (titrated, usually from 46.1 µM), inactives show top-dose activity change, positive = activation, actives largely listed as activators | hit rate 2.8% among 210,000 | AID 1458; further: % of control where 0% means no effect; nearly all actives have a fitted effect of over 55% in size
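qHTS luciferase splicing reporter: luminescence rises when SMN2 exon 7 is included in transfected HEK293 cells. Compound exposure lasted 30-36 h at 37C, with 4.5 mM final sodium butyrate as control, followed by a ONE-Glo read.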
The depositor's hits bear a star; u = inconclusive; x = no result shown; [ ] = dose if it differs, or a comment. Shown are actives, neighbours in structure and some others; about 9.2% of the full set was active somewhere. The call rests on the fitted dose curve; in most records, active means well fitted curve in the direction sought with a large enough effect; inconclusive means small, poorly fitted or top-dose-only effect, or another doubt; inactive means no such curve, though single readings can be large; an effect the other way counts as inactive or inconclusive. Potency means the concentration at half of the fitted maximal effect.

SMILES	Rab9 prom act	ELG1 DNA repair	NPC1 promoter act	FLuc modulator	ELG1 genotoxic	SMN2 splice up
Cc1ccc(S(=O)(=O)N2CCCCC2C(=O)Nc2ccc(N(C)C)cc2)cc1 (centres undefined)	x	-29%	x	x	-2%	x
Cc1ccccc1NS(=O)(=O)c1ccc(NS(=O)(=O)c2cccs2)cc1	-4%	5%	-2%	1%	-11%	x
Cc1ccccc1Cn1c(-c2ccc(=O)[nH]c2)nc2ccccc21	2%[1.84 µM]	43%	-2%	5%	9%	x
Cc1cc(C)nc(N2CCC(C(=O)NNC(=O)Cc3ccccc3)CC2)n1	-1%	10%	0%	0%	0%	x
Cc1ccc(-n2c(C)nnc2SCC(=O)NNC(=O)c2ccco2)cc1	-6%	8%	2%	-6%	3%	-8%
Nc1ccc2nc(SCC(=O)Nc3ccc(N4CCOCC4)c(Cl)c3)sc2c1	7%	11%	12%	u	u	29%
COc1ccc(CNC(=O)/C(C#N)=C2\N=C(NC(=O)c3cccs3)c3ccccc32)cc1	-3%	-10%	1%	0%	-5%	-16%
O=C(CSc1nc2ccc(Nc3nc(N4CCOCC4)nc(N4CCOCC4)n3)cc2s1)Nc1ccccc1F	-15%	2.6µM*	-7%	0%	-1%	x
CCOc1ccc(CCNS(=O)(=O)c2c(C)nc3sc(C)cn3c2=O)cc1OCC	x	x	x	0%	x	x
CC(=O)c1ccc(NC(=O)c2ncn(-c3ccccc3)n2)cc1	x	x	x	-17%	x	17%
Cc1cc(C)cc(N2CCn3c2nc2c3c(=O)n(Cc3ccc(Cl)cc3)c(=O)n2C)c1	x	x	x	-7%	x	x
Cc1c(-c2ccccc2)oc2c(C(=O)OCC(=O)Nc3ccc(F)cc3)cccc2c1=O	1%	10µM*	5%	-3%	-6%	-15%
CCc1ccccc1NC(=O)Cn1c(=O)n(Cc2ccc(OC)cc2)c(=O)c2oc3ccccc3c21	x	x	x	1%	x	x
CCN(CC)C(=S)SCC(=O)NC12CC3CC(CC(C3)C1)C2	-4%	6%	0%	-2%	-2%	-20%
CC1CCN(C(=O)COC(=O)c2n[nH]c3ccccc23)CC1	3.2µM*	u	3.5µM*	u	u	u
CCCCn1c(SCC(=O)N2CCCC2)nc2cc(S(N)(=O)=O)ccc21	10%	-5%	9%	-3%	-1%	11%
COc1ccc(N2Cc3ccc(C(=O)N/N=C\c4ccc(O)cc4O)cc3C2)cc1	u	u	u	15µM*	11%	x
Cc1cccc(-n2c(SCC(=O)N3CC(=O)Nc4ccccc43)nc3ccccc3c2=O)c1C	-1%	21µM*	-4%	-2%	-10%	-19%
Oc1ccccc1N1CCN(c2ncnc3scc(-c4ccc(F)cc4)c23)CC1	-16%	9.2µM*	-5%	0%	-17%	x
Cc1ccc(NC(=O)c2ccc(OCC3CCCO3)cc2)nc1 (centres undefined)	1µM*	u	1.8µM*	4.8µM*	u	x
CCCCn1c(SCC(=O)Nc2nnc(C)s2)nc2c1c(=O)n(C)c(=O)n2C	-1%	9%	-3%	0%	0%	-2%
COc1ccc2c(c1)c1c(c(=O)n(Cc3ccccc3)c(=O)n1Cc1cc(C)ccc1C)n2C	x	x	x	0%	x	x
CCN(CC)S(=O)(=O)c1ccc(N2CCOCC2)c(NC(=O)COc2ccc(OC)cc2)c1	-5%	18µM*	-8%	u	-3%	x
O=C(Nc1nc2ccccc2[nH]1)c1ccc(Br)o1	u	u	u	9.5µM*	u	13µM*
CC(C)(C)NC(=O)c1sccc1C(=O)O	-1%	u	0%	15µM*	2%	-14%
SMILES	Rab9 prom act	ELG1 DNA repair	NPC1 promoter act	FLuc modulator	ELG1 genotoxic	SMN2 splice up
CCOc1ccc(-c2nnc(-c3cccs3)o2)cc1OCC	u	u	3.5µM*	u	u	24%
COc1ccc(C)cc1NC(=O)CSc1nc(=O)n(Cc2ccncc2)c2c1CCC2	x	x	x	-7%	x	x
Cc1ccc(NC(=O)c2ccccc2OCC(=O)c2ccccc2)cc1	0%	-7%	0%	13µM*	13%	24%
Cc1ccccc1OCC(=O)OCC(=O)c1cc(C)n(C2CC2)c1C	1%	4%	-4%	u	4%	x
CCN(CC)C(=O)c1cc(-c2ccc3c(c2)OCO3)on1	3.5µM*	u	4µM*	9.5µM*	u	x
CCN(CC)c1ccc(Nc2nc(-c3cccnc3)cs2)cc1	3.2µM*	u	2.8µM*	11µM*	11%	x
COc1cccc(NC(=O)c2cc([N+](=O)[O-])ccc2NC(=O)CNCC2CCCO2)c1 (centres undefined)	-11%	9.2µM*	7%	-3%	-10%	4%
Clc1ccc(NCc2nc3ccccc3n2CCOc2ccccc2)cc1	x	x	x	u	x	-30%
COc1ccccc1C(=O)NCCn1cc(SCC(=O)Nc2cc(C)on2)c2ccccc21	-1%	23µM*	-3%	u	-9%	-38%
O=C(O)C1CC(c2ccccc2)=Nc2ccccc2S1 (centres undefined)	u	u	u	17µM*	u	x
Cc1ccc(C(=O)OCC(=O)N2CCNC2=O)c(C)c1	u	u	u	21µM*	u	x
CC(C)C(=O)Nc1cccc(-c2cnc3ccccc3n2)c1	u	-1%	u	15µM*	u	-7%
CC(=O)N1CCC2(CC1)CCN(C(=O)Nc1cccc(C#N)c1)CC2	x	x	x	x	x	0%
COc1ccccc1NC(=O)c1cc(S(=O)(=O)NCc2ccccc2)ccc1F	3%	16µM*	1%	-3%	-11%	-24%
CCCCNc1nc2c(-c3cccc(C)c3)nnn2c2ccccc12	x	x	x	2%	x	-2%
O=C(Cn1nc(-c2ccccc2)nc1-c1ccccc1)N1CCOCC1	-3%	-3%	4%	0%	-3%	-5%
COc1ccc(CNC(=O)Cn2ncn3c(cc4ccccc43)c2=O)cc1	-3%	0%	2%	1%	2%	x
CCCn1c(Cc2ccccc2)nnc1SC(C)C(=O)NC1CC1 (centres undefined)	-4%	11%	-3%	1%	3%	x
CCN(CC)S(=O)(=O)c1ccc(N2CCOCC2)c(NC(=O)COc2ccccc2C)c1	-4%	5.8µM*	0%	4%	-2%	x
CC(C)(C)c1ccc(-c2nnc(N)s2)cc1	1.4µM*	u	1.4µM*	1.9µM*	u	x
CN(C)c1ccc(C(=O)OCC(=O)NCCC2=CCCCC2)cc1	12%	8%	-2%	-9%	-4%	-2%
CCC(C)(C(=O)NC1CCCCC1)N(C(=O)CC1NC(=O)NC1=O)c1c(C)n(C)n(-c2ccccc2)c1=O (centres undefined)	-4%	0%	-1%	0%	0%	5%
Cc1nc(NC(=O)c2cc3c(s2)CCCCC3)sc1C(=O)N(C)C	u	u	u	13µM*	u	u

From PubChem
